Compound activity from PubChem.
In the library only some 19% were active in any assay of this set; here they are far more common.
uPA surface inh – blocks generation of uPA at the cell surface; cell surface uPA generation assay, qHTS; Potency, µM (series often up to 38.3 µM), actives largely listed as inhibitors; 330,000 compounds, 0.31% hits; active = well fitted inhibition curve with a large enough effect; inconclusive = small, poorly fitted or top-dose-only effect; inactive = no such curve, though single readings can be large or run the other way; tested in mouse RAW 264.7 cells; note: nearly all actives have a fitted effect of over 55% in size
HT1080 IDH1KD tx – HT-1080 IDH1 knockdown cell toxicity (counter line) | Potency, µM (top dose mostly 46.1 µM), most hits filed as cytotoxic | 360,000 compounds, 2% hits | HT-1080 IDH1 knockdown viability, ATP luminescence, 48 h | AID 686971
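Cytotoxicity counter-line: IDH1KD HT-1080, 48 h, CellTiter-Glo. Curves classed by r2, magnitude and activity.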
HT1080NT lethal – kills 2HG-producing HT-1080-NT fibrosarcoma cells | HT-1080-NT fibrosarcoma viability, CellTiter-Glo ATP luminescence, 48 h | Potency, µM (highest dose often 46.1 µM), most hits filed as cytotoxic | 360,000 compounds, 1.6% hits | AID 686970;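 note: NT is the 2HG producing partner of a matched IDH1 knockdown line; nearly all actives have a fitted effect of over 55% in size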
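A 48-hour cytotoxicity screen used HT-1080-NT cells plated 2 hours before compound delivery. ATP-based CellTiter-Glo luminescence measured viability, normalized to DMSO and no-cell controls.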
DT40 TDP1 CPT – DT40-hTDP1 cell growth loss with CPT | 420,000 compounds, 12% hits | chicken DT40 Tdp1-/-;hTDP1 cells + 20 nM CPT, ATP luminescence, 48 h | Potency, µM (highest dose often 46.2 µM), most hits filed as inhibitors; note: nearly all actives have a fitted effect of over 55% in size
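Chicken DT40 Tdp1-/- cells stably complemented with human TDP1 were seeded at 400 cells/well in medium containing 20 nM camptothecin, exposed to pin-transferred compounds, and grown at 37 °C for at least 48 hr. Viability was read as ATP luminescence.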
IL-1B inflam inh – inhibitors of inflammasome signaling (IL-1 beta secretion); THP-1 LPS/ATP IL-1B secretion, AlphaLISA, 16 h; hits give low values; activity change, % at 57.5 µM; 360,000 compounds, 4.7% hits; in the data active = activity change below about -50%; inconclusive = mostly about -30% to -49%
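THP-1 cells pretreated 1 hr with compounds (up to 57.5 uM final), then stimulated with LPS (250 ng/mL final) plus ATP (1.25 mM final); secreted IL-1B measured by AlphaLISA after 16 hr, decreased signal indicating inhibition.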
TDP1 cell noCPT – qHTS for Inhibitors of human tyrosyl-DNA phosphodiesterase 1 (TDP1): qHTS in cells in absence of CPT | Potency, µM (titrated, usually from 46.2 µM), actives largely listed as inhibitors | AID 686978, 2013 | DT40 Tdp1-/- hTDP1 cells, no CPT, ATP luminescence, 48 h | 420,000 compounds, 15% hits; note: nearly all actives have a fitted effect of over 55% in size
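Luminescent ATP content (CellTiter-Glo) served as the growth readout. Knockout chicken DT40 cells expressing human TDP1 were exposed to compounds without camptothecin for a minimum 48 hr at 37 °C.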
Numbers stand for hits; - = inactive; ? = inconclusive; . = no result shown; ! = not active in a repeat; [ ] = remark or other dose. Unless noted, calls come from the whole dose curve; as a rule, active = well fitted curve in the direction sought with a large enough effect; inconclusive = small, poorly fitted or top-dose-only effect, or another doubt; inactive = no such curve, though single readings can be large; an effect the other way counts as inactive or inconclusive.

SMILES | uPA surface inh | HT1080 IDH1KD tx | HT1080NT lethal | DT40 TDP1 CPT | IL-1B inflam inh | TDP1 cell noCPT
CCCCCCCCCCCCC/C=C/[C@@H](O)[C@H](CO)NC(=O)CCCCCCC | . | . | . | -[4.12 µM] | . | -[4.12 µM]
CS(=O)(=O)c1ccc2nc(N)sc2c1 | - | - | - | - | - | -
CN(C)C(=O)c1ccc2c(c1)N(CC(=O)NCc1ccc(F)cc1)C(=O)C1CCCCN21 (stereo not drawn) | . | . | . | - | . | -
CN1C[C@@H]2C(c3ccccc3)C3(c4cccnc4)CC2(C3)[C@H]1c1ccccc1 (stereo partly drawn) | - | - | - | - | - | -
O=C(Cc1csc2ccccc12)NCc1cccc(Br)c1 | . | . | . | 16µM | . | 21µM
O=C(NC1CC1)C1Nc2ccc(OC(F)(F)F)cc2C2C=CCC12 (stereo not drawn) | - | - | - | ? | - | 13µM
COC(=O)c1ccccc1NC(=O)CN(c1c(C)cccc1C)S(C)(=O)=O | - | - | - | ? | - | ?
Cc1ccc(-c2noc(C3CCCN(C(=O)c4ccc(Cl)cc4)C3)n2)o1 (stereo not drawn) | - | - | - | ? | ? | 13µM
CC1(C2CC2)NC(=O)N(CC(=O)N2CCN(c3ccccc3Cl)CC2)C1=O (stereo not drawn) | - | - | - | - | - | ?
CCOc1ccc(N(C)C(=O)CS(=O)(=O)c2cccc3nsnc23)cc1 | . | . | . | - | . | ?
CCC1CN(C(=O)NCc2ccc(F)cc2)c2cc(Cl)ccc2O1 (stereo not drawn) | - | - | - | ? | -61.8 | ?
CCSc1nnc(Cn2c(=O)sc3ccccc32)n1-c1ccccc1C | - | - | - | ? | - | ?
COc1ccc(Nc2cc(C(=O)NCc3ccccc3)c3ccccc3n2)cc1OC | . | . | . | - | . | -
COc1cc2oc(=O)cc(-c3ccc(-c4ccc(C(F)(F)F)cc4)cc3)c2c(OC)c1OC | - | - | - | ? | - | ?
Fc1ccc2c(c1)C(c1ccc(N3CCOCC3)cc1)=NNC(c1cccs1)=N2 | - | - | - | ? | -51 | 23µM
CCN(CC(=O)Nc1ccccc1OC)Cc1csc(CC(=O)Nc2ccc(C)cc2)n1 | - | - | - | 26µM | - | 16µM
COc1ccc(CCn2c3c(c(=O)[nH]c2=S)CN(c2ccccc2)CN3)cc1OC | . | - | - | ? | . | ?
Fc1ccc(/C=N/c2c(-c3ccc(F)cc3)nc3n2CCS3)cc1 | - | - | - | - | - | -
CCC(=O)NC(c1ccc(C)cc1)c1cc(Cl)c2cccnc2c1O (stereo not drawn) | - | . | . | . | . | .
Cn1c(=O)c2c(SCC(=O)N3CCCC3)nc(CC(C)(C)C)nc2n(C)c1=O | - | - | - | ? | - | ?
Cc1ccc(Nc2nc(C)c(NC(=O)c3ccc(C)cc3)c(Nc3ccc(C)cc3)n2)cc1 | . | . | . | 6.51µM | . | 4.61µM
O=C(Nc1ccc(Oc2cccc(C(F)(F)F)c2)nc1)c1ccccc1 | - | - | ? | - | - | 13µM
CC(C)(C)S(=O)(=O)N1C[C@H]2CC/C=C\C/C=C\2[C@@H]1CCO | . | - | - | 20.6µM | - | 13µM
CCOC(=O)CC(=O)CSc1nc2c(cc1C#N)CCC2 | - | - | ? | 8.2µM | - | 20.6µM
COc1cccc(Cl)c1NC(=O)N1CCc2c([nH]c3ccccc23)C1C(F)(F)F (stereo not drawn) | - | ? | 21µM | - | - | ?
SMILES | uPA surface inh | HT1080 IDH1KD tx | HT1080NT lethal | DT40 TDP1 CPT | IL-1B inflam inh | TDP1 cell noCPT
COc1ccc(-c2cc(=O)[nH][nH]2)cc1OC | . | - | - | - | - | -
COc1ccc2c(c1)c1c(c(=O)n(Cc3ccccc3)c(=O)n1CC(=O)Nc1ccc(C)cc1C)n2C | . | . | . | - | . | -
COc1ccc(C(=O)N2CCC(CCC(=O)Nc3cccc(C)c3)CC2)cc1 | - | - | - | - | - | -
Cc1c(Cc2ccccc2)sc(NC(=O)/C=C/c2cccc3ccccc23)c1C(N)=O | - | 32.6µM | 13µM | 3.66µM | - | 3.26µM
O=S(=O)(c1ccc2nc(Nc3ccc(Br)cc3F)ccc2c1)N1CCCC1 | . | . | . | - | . | -
O=C(/C=C/c1ccc(F)cc1)N1CCCN(C(=O)/C=C/c2ccc(F)cc2)CC1 | - | - | - | 16µM | - | ?
Cc1cccc(-n2ncc3c2CCCC3NC(=O)C2=CC(=O)CC(C)(C)O2)c1C (stereo not drawn) | - | - | ? | 4.6µM | - | 8.2µM
CCN(CC)C(=O)Cn1cnc2sc(C(=O)Nc3cc(OC)c(OC)c(OC)c3)c(C)c2c1=O | - | - | - | ? | - | 12µM
COc1ccccc1-c1cc(C(F)(F)F)nc(S(=O)(=O)CCCC(=O)Nc2ccccc2F)n1 | . | . | . | 2.6µM | . | 2.6µM
COc1ccc(C(=O)N[C@H](C(=O)Nc2sccc2C(N)=O)C(C)C)cc1 | - | - | - | ? | - | ?
CN1CCN(c2ccc(CNC(=O)C3Cc4c(-c5ccc(Cl)cc5)ccnc4O3)cc2)CC1 (stereo not drawn) | . | ? | ? | ? | ? | 16.4µM
COc1cc(C2=NOC(C(=O)NCc3cccnc3)C2)cc(OC)c1OC (stereo not drawn) | - | - | - | ? | - | ?
CCOC(=O)c1cc2c(=O)n3ccccc3nc2n(Cc2ccco2)c1=NC(=O)c1ccc(Br)cc1 | . | . | . | 18µM | . | -
CCc1cc2c(=O)c(-c3nc4ccccc4n3C)c(C)oc2c(CN2CCCCC2)c1O | - | - | - | 25.9µM | - | ?
Cc1cc(=O)c2c(C)ccc(C)c2[nH]1 | - | - | - | ? | - | 9.2µM
CCCCN1CCC(CCC(=O)c2cc(Cl)c(N)cc2OC)CC1 | . | . | . | ? | . | 27µM!
Cc1oc(-c2ccccc2Cl)nc1CS(=O)CC(=O)NCCc1ccccc1 (stereo not drawn) | - | - | - | - | - | -
CC(=O)SC1CC(=O)C=C2CCC3C4CCC(=O)OC4(C)CCC3C21C (stereo not drawn) | - | - | - | - | - | -
Cc1ccc(-c2oc3ccccc3c(=O)c2O)cc1 | - | - | ? | 25.9µM | - | 16.4µM
CCn1ncc(C2=NOC(C(=O)NCc3ccc(Cl)cc3)C2)c1C (stereo not drawn) | . | 6.3µM | 4.5µM | 5.8µM | - | 5.8µM
CCn1nc(C)cc1C(=O)NCC1CCC2(CCN(Cc3ccccc3F)CC2)O1 (stereo not drawn) | . | . | . | -[9.04 µM] | . | ?
COc1ccc(CN(C)CC(O)COC(c2ccccc2)c2ccccc2)c(OC)c1OC (stereo not drawn) | - | ? | 23µM | ? | . | ?
CCOC(=O)C1CCCN(C(=O)c2cncc(Br)c2)CC1 (stereo not drawn) | . | ? | - | - | - | -
Cc1cccc2sc(NNC(=O)c3cc(-c4cccs4)nc4ccccc34)nc12 | ? | 20.6µM | ? | 4.11µM | - | 4.11µM
CCOC(=O)N1CCN(S(=O)(=O)N2CCCC(C(=O)NCCCN3CC(C)CC(C)C3)C2)CC1 (stereo not drawn) | - | - | - | - | - | -
